From PubChem BioAssay AID504832 (National Center for Advancing Translational Sciences (NCATS), 2011)
Out of some 310,000 compounds screened, about 18,000 (5.8%) were called active. Inconclusive results (about 22%) are left out. Shown is part of a subset that was picked to be rich in actives. A number with no mark means an inactive call. Calls follow the shape of the dose curve; as a rule, active = well fitted inhibition curve with a large enough effect; inconclusive = small, poorly fitted or top-dose-only effect, or another doubt; inactive = no such curve, though single readings can be large or run the other way.

Assay: Primary qHTS for delayed death inhibitors of the malarial parasite plastid, 48 hour incubation
Details: P. falciparum luciferase growth in erythrocytes; series mostly up to 28.7 µM; activity change, negative = inhibition: at the top concentration
In short: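 Luciferase-expressing P. falciparum in infected erythrocytes (2% hematocrit, 0.1% parasitemia final) in RPMI 1640/0.5% Albumax were exposed to compound for 48 hours at 37 C, 5% CO2; growth read as luminescence.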
% is scaled to controls: 0 for no effect and ±100 for the full control effect; potency is read from the fitted curve at half-maximal effect.

Row | SMILES | activity change, negative = inhibition [%] | Potency
1 | COc1ccc(C(=O)C2CCCN(Cc3ccc4nonc4c3)C2)c(C)c1 (configuration not stated) | -14.3 | –
2 | O=C(NCc1cccs1)c1ccc(CS(=O)Cc2ccccc2Cl)o1 (configuration not stated) | 14.7 | –
3 | COc1ccc(/C=C2\SC(=O)N(CCC(=O)NCCCn3ccnc3)C2=O)cc1 | 32.1 | –
4 | CCCCCCSc1ccc([C@@H]2[C@@H]3C(=O)N(CC)C(=O)[C@@H]3[C@]3(C(=O)OC)CCCCN23)cc1OC | – | 1.85 µM (active)
5 | OC(CN=c1sc2ccccc2n1CC(O)COc1ccccc1)COc1ccccc1 (configuration not stated) | – | 13.1 µM (active)
6 | O=[N+]([O-])c1cccc(/C([O-])=C(/C(=S)Nc2ccccc2F)[n+]2ccccc2)c1 | 57.9 | –
7 | COc1ccccc1CCNS(=O)(=O)c1cn(C)nc1C | -12.3 | –
8 | CN(CC(=O)NCc1ccc(Cl)cc1)S(=O)(=O)c1cccs1 | 23.9 | –
9 | O=C(CSc1nc(Nc2ccccc2)nc(N2CCOCC2)n1)Nc1cc(Cl)ccc1O | – | 1.17 µM (active)
10 | Cn1c(=O)c2ccccc2n(CC(=O)Nc2ccc3c(c2)OCCO3)c1=O | -17.8 | –
11 | CC(=O)Nc1ccc(/C=N/NC(=O)c2cccs2)cc1 | 476 | –
12 | Cc1ccc(CS(=O)Cc2ccc(C(=O)N3CCOCC3)o2)cc1 (configuration not stated) | 3.7 | –
13 | c1ccc2c(CSCc3nc4ccccc4[nH]3)cccc2c1 | 8.42 | –
14 | CCOc1ccc(S(=O)(=O)NCCC(=O)NCC2CCCO2)cc1 (configuration not stated) | 3.77 | –
15 | Cc1nn(-c2ccccc2)c2c1C(c1ccc(F)cc1)C(C#N)=C(N)O2 (configuration not stated) | -21.9 | –
16 | C=CCc1ccccc1OCC(O)CN1CCN(CCO)CC1 (configuration not stated) | -12.8 | –
17 | COc1ccc(/C=C/C(=O)Nc2ccc3c(c2)OCCO3)cc1OC | 28.1 | –
18 | Cc1ccc2nc(-c3cccc(Br)c3)cc(C(=O)Nn3cnnc3)c2c1 | 50.9 | –
19 | O=[N+]([O-])c1ccc(N2CCN(CC(O)COc3ccccc3)CC2)cc1 (configuration not stated) | 39.3 | –
20 | O=C(NCCCO)c1cc2c([nH]c3ccccc32)c(-c2ccc(F)cc2)n1 | – | 9.28 µM (active)
21 | COC(=O)C1=CO[C@@H](O[C@@H]2O[C@H](CO)[C@@H](O)[C@H](O)[C@H]2O)C2C1C[C@H](O)[C@@H]2C (some centres not stated) | 30.8 | –
22 | Cc1cc(C)c2nc(SCCC#N)nc(C)c2c1 | 19.6 | –
23 | CC(OC(=O)CCC(=O)c1ccccc1)C(=O)Nc1ccc(F)cc1 (configuration not stated) | -0.871 | –
24 | O=C(Oc1ccc(F)cc1)N1CCOCC1 | 1.01 | –
25 | C/C(CC(=O)Nc1ccc(N(C)C)cc1)=N\NC(=O)c1ccccc1F | 139 | –
26 | CC1C(=O)Nc2ccc(S(=O)(=O)N3CCN(c4ccccc4F)CC3)cc2NC1=O (configuration not stated) | 10.6 | –
27 | COc1cccc(C(=O)Nc2c3c(nn2-c2cccc(C)c2C)CS(=O)(=O)C3)c1OC | – | 10.4 µM (active)
